NR3A LBD binder = modulates the human NR3A ligand-binding domain; NR3A LBD differential scanning fluorimetry, Tm shift; 0% = protein alone, 100% = glycine-bound protein; Tm shift relative to glycine control, % at 25 µM; 2.5% of 340,000 active;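 active = melting temperature shift of at least 10% of the positive control shift, at one fixed dose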
MPTP inh = blocks calcium-induced mitochondrial swelling; isolated mouse mitochondria, Ca2+ swelling absorbance, 30 min; inhibition, % at 10 µM; 1.4% of 360,000 active;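 active = inhibition of 50% or more, scaled per plate between neutral and stimulator controls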
Mdm2-MdmX inh = disrupts the human Mdm2-MdmX interaction. SaOS-2 split-luciferase Mdm2/MdmX complementation, luminescence. O15151+Q00987. AID 485346. 3% of 330,000 active. inhibition, % at 8 µM;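 active = inhibition of at least 50% at 8 µM in the primary screen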
SKKanGAS inh = inhibitors of SKKanGAS S. pyogenes growth in kanamycin (SK-promoter or general growth effect); 1.3% of 300,000 active; BacTiter-Glo, 6 h; inhibition, % at 7.5 µM;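 active = mean replicate score, as percent of positive control median, at least 50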;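 also: strain carries kanamycin resistance gene driven by streptokinase promoter and grows in 40 µg/ml kanamycin; loss of luminescence reflects streptokinase promoter inhibition or plain growth inhibition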
CSC inhib = cancer stem cell inhibition | cancer stem cell-like cells viability, luminescence | inhibition, % at 7.5 µM | 1.1% of 300,000 active; in the data active = inhibition above about 75%; tested in HMLE shEcad cells
Beta cell apopt = beta cell apoptosis inhibition; INS-1E cytokine-induced death, ATP luminescence, 48 h; percent of positive-control rescue, neutral wells zero; protection from apoptosis, % (no concentration beside the values); 0.8% of 300,000 active; AID 435005;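 active = Every replicate reaches about 75%, or at least half do and their mean reaches it too, limit read from the data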;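 also: higher means more ATP so stronger rescue from cytokine killing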
Numbers stand for hits; – = inactive; · = no result shown. The list is not random: actives were taken first. Their share in the collection is about 6.9%.

SMILES	NR3A LBD binder	MPTP inh	Mdm2-MdmX inh	SKKanGAS inh	CSC inhib	Beta cell apopt
O=C(Nc1cccnc1)c1cc(F)c(F)cc1Cl	–	–	–	–	–	–
O=C(O)c1ccc(CNC(=O)c2ccc3c(c2)C(=O)N(Cc2cccnc2)C3=O)cc1	–	–	–	·	–	–
CCOC(=O)C1Cn2c(nc3c(c2=O)C2(CCCC2)Cc2ccccc2-3)S1 (configuration not stated)	–	–	–	·	–	–
Cc1ccc(NC(=O)c2ccc(NS(=O)(=O)/C=C/c3ccccc3)cc2)nc1	18	–	–	–	–	–
NC1=NC(c2ccccc2)N=C(Nc2ccccc2)N1 (configuration not stated)	·	·	–	–	–	–
CCCCn1c(C2CCCCC2)nc2cc3[nH]c(=O)c(C(C)C)nc3cc21	–	–	–	–	81	·
CCCN(CC1CC1)c1nc(C)nc(Nc2c(Cl)cc(Cl)cc2Cl)c1Cl	–	–	–	89	86	·
Cc1ccc2cc(CCNC(=O)c3ccc(C)c([N+](=O)[O-])c3)c(=O)[nH]c2c1	–	–	–	–	–	–
COc1ccc(NC(=O)c2ccc(-c3ccc([N+](=O)[O-])cc3)o2)cc1	25	–	–	–	–	–
NS(=O)(=O)c1ccc(N2N=C(c3ccccc3)CC2c2cccc(Cl)c2)cc1 (configuration not stated)	24	–	–	·	·	·
Cc1ccc(-c2c[n+](Cc3ccc(Cl)cc3)c3n2CCC3)cc1	–	–	–	–	–	108.6
Cc1cccc2cc3c(N)c(C(=O)Nc4ccc(N5CCOCC5)cc4)sc3nc12	13.6	–	–	–	–	–
O=C(CCCOc1ccc(Br)cc1)NNC(=O)c1ccncc1	–	–	–	–	–	–
CCOc1ccc(C(C)=O)cc1CSC(=N)N	–	–	–	–	–	·
Cc1ccc(NC(=O)OCc2cccs2)cc1	·	·	–	–	–	·
CC(=O)c1ccc(N2CCC(c3cc(-c4ccc(Cl)cc4)n[nH]3)CC2)c([N+](=O)[O-])c1	14	–	–	88	101	–
O=C(COc1ccc2ccccc2c1Br)NNC(=O)Nc1ccccc1	10	–	–	–	–	–
Cc1ccc(Oc2ccc(-c3nc(N)nc(N)n3)cc2)cc1C	14	–	–	–	–	–
Nc1cc(Cl)cc2c1-c1ccc(Cl)cc1C2	23	–	·	·	·	·
O=C(O)c1cc(O)c2c(c1)[C@H]([C@H]1c3cc(C(=O)O)cc(O)c3C(=O)c3c(O[C@@H]4O[C@H](CO)[C@@H](O)[C@H](O)[C@H]4O)cccc31)c1cccc(OC3O[C@H](CO)[C@@H](O)[C@H](O)[C@H]3O)c1C2=O (some centres not stated)	26	–	–	–	–	–
Cc1c(C(=O)NC(=S)NCC(C)C)oc2ccccc12	17.9	–	–	–	–	–
Cc1ccc(C)c(N2CCN(C(=O)c3ccc(CS(=O)Cc4cccc(Cl)c4)o3)CC2)c1 (configuration not stated)	–	–	–	–	–	–
CCn1nc(C(=O)N2CCN(Cc3nc4ccccc4s3)CC2)c2ccccc2c1=O	–	–	–	·	·	–
Cc1ccc(C[n+]2cc(-c3ccc(Cl)cc3)n3c2CCC3)cc1	–	–	–	–	–	–
Cc1ccc(C)c(Cn2nc(-c3cc(C)ccc3C)ccc2=O)c1	–	–	–	–	–	–
SMILES	NR3A LBD binder	MPTP inh	Mdm2-MdmX inh	SKKanGAS inh	CSC inhib	Beta cell apopt
COc1ccc(S(=O)(=O)n2nc(C)cc2C)cc1OC	–	–	–	–	–	·
CCN(CC)CC(=O)Nc1c(C)cc(C)cc1C	10	·	·	·	–	–
Cc1ccc2c(c1)S(=O)(=O)c1ccc3ccccc3c1N2	–	–	·	·	·	·
O=C(CCCCCN1C(=O)CCC1=O)Nc1ccc(Br)cc1F	11	–	–	–	–	·
O=C(CNC(=O)c1ccc2ccccc2c1)NCc1ccc(F)cc1	–	–	–	–	–	·
CCOC(=O)c1ccc(NC(=S)NN)cc1	–	–	–	69.9	–	–
COc1ccc(-n2sc3c(c2=S)-c2cc(OC)ccc2NC3(C)C)cc1	–	–	–	–	129	–
CCOc1ccc(-n2c(-c3ccccc3)c[n+]3c2CCCCC3)cc1	–	–	–	–	–	99
O=C(CSc1nc2ccccc2[nH]1)c1c[nH]c2ccccc12	14.4	–	–	–	–	–
Cc1cccc(S(=O)(=O)NC2CCCCCCC2)c1	–	–	–	–	–	–
COCCCn1c(SCc2cccc(C(F)(F)F)c2)nc2cc(OC)c(OC)cc2c1=N	10.4	–	–	–	82.6	–
O=c1c2ccccc2[nH]c2ccc(F)cc12	11	–	–	–	·	–
CC(C)=CCc1cc([C@@H]2CC(=O)c3ccc(O)c(CC=C(C)C)c3O2)ccc1O	11	–	–	86	–	–
CCN(CC)c1ncnc2c1ncn2Cc1c(Cl)cccc1Cl	–	–	–	–	–	–
CC(=O)Nc1cccc(C(=O)/C=C/c2cccs2)c1	–	–	·	–	–	–
Cc1cccc(/C=N/NC(=O)c2cc(-c3cccnc3)nc3c2c(C)nn3-c2ccccc2)c1	23.5	–	–	–	–	–
NS(=O)(=O)c1ccc(N2N=C(c3ccccc3)CC2c2ccc(F)cc2)cc1 (configuration not stated)	–	–	–	64	–	–
Cc1ccc(-c2nc3cc(NS(=O)(=O)c4ccc(C)cc4)ccc3o2)cc1	12	–	–	85	–	–
COc1ccc(CNC(=O)C(C)N2C(=O)COc3ccc(C)cc32)c(OC)c1 (configuration not stated)	–	–	–	–	–	–
COc1ccc(CCNC(=O)Cc2ccc(NS(=O)(=O)c3ccc(F)cc3)cc2)cc1OC	–	–	–	·	·	·
O=S(=O)(Nc1cccc(-n2cnnn2)c1)c1ccccc1F	–	–	–	–	–	–
COc1ccc(-n2c(SCC(=O)N(C)C3CCS(=O)(=O)C3)nc3ccc(O)cc3c2=O)cc1OC (configuration not stated)	14	–	–	·	–	–
CSc1ccc(/C=C2\CCn3c2nc2cc(C(=O)O)ccc2c3=O)cc1	–	–	–	52.4	–	–
COc1ccccc1C(=O)NCC(=O)N=Nc1c(O)n(C(C)C)c2ccccc12	254.7	–	–	–	–	–
O=C(C1CCCN(Cc2ccccc2[N+](=O)[O-])C1)N1CCCCC1 (configuration not stated)	–	–	–	–	–	–
COc1ccc(N=C2NC(=O)/C(=C/c3ccc(O)c(OC)c3)S2)cc1	19.8	–	–	–	–	–
CCOc1ccc(NC(=O)CSc2ncc(-c3ccc(F)cc3)n2Cc2ccco2)cc1	–	–	–	–	–	–
CC(C)CC(=O)Nc1ccc(F)c(Cl)c1	–	–	–	–	–	–
COc1ccc(CNC(=O)CCCCCNc2nc(=S)[nH]c3ccccc23)cc1	–	–	–	–	–	–
Cc1ccc2[nH]c3c(c2c1)CCCC3C(N)=O (configuration not stated)	–	–	–	–	–	–

High-throughput results: PubChem, several laboratories
